About 1,100 (0.3%) of roughly 370,000 compounds were called active. Cut-off read from the data, not from the text of the source: active = inhibition above about 13%; inactive = the rest. This excerpt belongs to a sample that is enriched for actives.
These compounds were tested against Methyl-CpG-binding domain protein 2 (Homo sapiens) (UniProt Q9UBB5) (assay: inhibitors of MBD2 binding to methylated DNA, primary screen, biochemical, TR-FRET, DNA-binding domain, human (AID 686964)). Settings: MBD2 binding to methylated oligonucleotide, at 4.4 µM, hits give high values.
Sequence of Methyl-CpG-binding domain protein 2 (Homo sapiens) (Q9UBB5 whole entry, looked up, the tested form may be a part): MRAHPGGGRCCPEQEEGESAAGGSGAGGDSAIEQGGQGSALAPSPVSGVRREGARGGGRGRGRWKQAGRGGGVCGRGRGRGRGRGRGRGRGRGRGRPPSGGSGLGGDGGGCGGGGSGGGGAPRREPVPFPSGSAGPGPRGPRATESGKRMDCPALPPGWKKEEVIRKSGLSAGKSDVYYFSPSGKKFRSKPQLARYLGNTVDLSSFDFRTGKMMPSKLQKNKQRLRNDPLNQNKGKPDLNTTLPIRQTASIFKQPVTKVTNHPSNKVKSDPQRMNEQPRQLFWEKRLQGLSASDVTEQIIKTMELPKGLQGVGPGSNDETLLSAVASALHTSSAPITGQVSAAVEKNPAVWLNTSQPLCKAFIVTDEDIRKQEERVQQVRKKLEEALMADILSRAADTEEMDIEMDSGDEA

inhibition, active:
C=CC1=C(C(=O)O)N2C(=O)[C@@H](NC(=O)/C(=N\OCC(=O)O)c3csc(N)n3)[C@H]2SC1 52.4%
Cc1ccc(C)c(NC(=O)c2ccc(OC(=O)c3ccco3)cc2)c1 19.6%
CC(C)c1nc(CNC(=O)CC2C(=O)NCCN2Cc2cccc(F)c2F)cs1 (configuration not stated) 24.3%
CCOc1cc(-c2noc(CCCC(=O)NC3CCCCC3)n2)ccc1OC 20.2%
C=C1c2c(Cl)ccc(O)c2C(O)=C2C(=O)[C@]3(O)C(O)=C(C(N)=O)C(=O)[C@@H](N(C)C)[C@@H]3[C@@H](O)C12 (some centres not stated) 27.8%
COC(=O)c1ccc2nc(C3CCCCC3)c(Cc3cccc(F)c3)n2c1 19%
Cc1cc(C)c2nc3nc(C)cc(C)c3c(N)c2c1 19.4%
COC(=O)c1ccc(CSc2nncn2N)cc1 48.3%
C=CCN1C(=O)c2ccc(C(=O)N3CCC(C(=O)OCC)CC3)cc2C1=O 16.8%
C=CCn1c(=S)[nH]c2scc(-c3ccco3)c2c1=O 21.2%
C=CC1=C(C(=O)O)N2C(=O)[C@@H](NC(=O)/C(=N/OCC(=O)O)c3csc(N)n3)[C@H]2SC1 73.1%
COC(=O)[C@]12C[C@H](CC(=O)NCCC(C)C)C(=O)N(CCc3ccc(OC)c(OC)c3)C1=C[C@H](C(C)(C)C)O[C@@H]2C 19.2%
CCOC(=O)c1sc(NC(=O)CCN2CCOCC2)c(C(=O)OCC)c1C 28.4%
Cc1c(NS(=O)(=O)c2cc(C(=O)NCCc3ccc(F)cc3)cc(Cl)c2Cl)c(=O)n(-c2ccccc2)n1C 26.3%
CNC(=O)C[C@H]1C(=O)N(c2ccc(OC)cc2)C[C@@H]1Cc1ccccc1 13.2%
COc1ccc(COC[C@H](CC(C)C)N2CCN(C(=O)c3cccc(C(F)(F)F)c3)CCC2=O)cc1 13.4%

inhibition, inactive:
COC(=O)c1ccc(SCc2ccccc2)nc1 -4.53%
O=S1(=O)c2c(cccc2N2CCSCC2)Oc2ccccc2CN1Cc1cn(Cc2ccc(F)cc2)nn1 -0.08%
Cc1ccc(N(C(=O)c2snc(C(N)=O)c2N)C(C(=O)NCC2CCCO2)c2c[nH]c3ccccc23)cc1 (configuration not stated) 0.5%
CSc1ncccc1C(=O)N1CCCC(Nc2ccc(F)c(F)c2)C1 (configuration not stated) 2.81%
Cc1cc(C(=O)NN=C/C=C/c2ccco2)n[nH]1 -1.33%
O=C1CC(c2ccc3c(c2)OCO3)N=C2N(CC3CC3)C/C(=C/c3ccccc3)N12 (configuration not stated) -1.23%
CCOc1ccccc1CN1CCN(C2CCC2)CC1CCO (configuration not stated) -1.77%
CCn1c(SCC(=O)Nc2ccc(Br)cc2)nc2sc3c(c2c1=O)CCN(C)C3 0.05%
Cc1ccc(S(=O)(=O)Cn2nnnc2CN2CCN(Cc3ccc4c(c3)OCO4)CC2)cc1 0.18%
O=C(CNS(=O)(=O)c1ccccc1F)N1CCN(c2ccccn2)CC1 -1.19%
CCOC(=O)CNC(=O)/C=C/c1c(Cl)cccc1Cl -5.98%
O=S(=O)(c1ccc(Br)cc1)n1ccc2ccccc21 -0.04%
Cc1ccccc1NC(=O)c1ccc(COc2ccc3c(C)cc(=O)oc3c2)cc1 5.18%
COc1ccc(OCCCC(=O)Nc2cccc(S(=O)(=O)N3CCCCCC3)c2)cc1 -2.96%
CN(C)CCNC(=O)Cc1ccc([N+](=O)[O-])cc1 -0.79%
CCOC(=O)C1CCCN(C(=O)c2ccc(N(C)C)cc2)CC1 (configuration not stated) 7.99%
Cc1ccc(S(=O)(=O)N(CCc2ccccc2)c2ccc3c(c2)C2CC3CCN2C(=O)OCc2ccccc2)cc1 (configuration not stated) -6.75%
CCCCNC(=O)C[C@H]1C(=O)N(Cc2ccc(OC)cc2)C2=CCCC[C@@]21C(=O)OCC -1.99%
CC(OC(=O)CCC(=O)c1ccccc1)C(=O)Nc1ccc(F)cc1 (configuration not stated) -0.7%
Cc1nc(CNc2ncnc3ccc(-c4ccc5c(c4)OCO5)cc23)cs1 -2.98%
CCOC(=O)c1c(NC(=O)CCCN2CCOCC2)sc2c1CC(C)(C)OC2 0.1%
CC(=O)c1ccccc1NC(=O)CC1(CC(=O)O)CCCCC1 -1.55%
COC(=O)c1cc2c(c3c4ccccc4n(S(=O)(=O)c4cccc(C)c4)c13)C(=O)N(Cc1ccccc1)C2 0.83%
Cc1ccc(NC(=O)Cc2cccc(F)c2)c(S(=O)(=O)N2CCOCC2)c1 -5.33%
CC1CCCCC1NC(=O)c1cn(C)c2ccc(S(=O)(=O)N3CCOCC3)cc2c1=O (configuration not stated) 0.43%
O=C(NC1CCCCN(Cc2ccc(Cl)cc2)C1=O)c1ccc(Br)cc1 (configuration not stated) -2.53%
Cc1nn(-c2ncc(C(F)(F)F)cc2Cl)c(=O)n1-c1ccccc1 3.32%
COC(=O)c1ccc2nc(-c3ccccc3)c(Cc3ccc(OC)cc3C)n2c1 10.6%
COCCNC(=O)c1cc2c(Br)ccc(Br)c2nc1N 1.97%
CCC(=O)c1c(CC)c2n3c1=CC[C@H]3CC(Br)C=2 (some centres not stated) 1.67%
Fc1ccc2nc(COCc3nc4ccc(F)cc4[nH]3)[nH]c2c1 -0.41%
CCC(=O)OCCCN1C(=O)CCC12CCC(c1ccccc1)CC2 (configuration not stated) 3.38%
O=C1C(=O)N(Cc2ccc(-c3ccsc3)cc2)c2ccc(OC(F)(F)F)cc21 -3.46%
C[C@@H]1ON(C)[C@H]2C[C@H]3c4cc(N5CCOCC5)ccc4CCN3C[C@@H]12 -5.34%
Cc1nc(S(=O)(=O)c2ccc(Br)cc2)nc2c1CCC2 1.36%
C[C@H]1[C@H](c2ccccc2)Oc2cc(Br)ccc2S(=O)(=O)N1Cc1cccc(F)c1 8.37%
CNC(=O)Nc1cc(C(C)(C)C)no1 3.32%
C[C@H](C(=O)N(C)c1ccccc1)[C@@H](O)c1ccc(Cl)cc1 -1.32%
CCOc1ccc(Oc2c(Cl)cnn(-c3ccc(C)cc3)c2=O)cc1 3.14%
COc1ccc(Cl)cc1NC(=O)CN(C)Cc1ccc(OC)c(OC)c1 0.39%
Cc1c(NS(=O)(=O)c2cccc(C(=O)Nc3ccc(SC(F)F)cc3)c2)c(=O)n(-c2ccccc2)n1C 7.59%
c1coc(CCNc2ncnc3ccc(-c4ccc5c(c4)OCO5)cc23)c1 -2.55%
COc1cccc(CNC(=O)CNS(=O)(=O)c2ccc3nc(C)sc3c2)c1OC 3.15%
COc1ccc(Cn2cc(CN3[C@@H](CC(C)C)COc4cc(Br)ccc4S3(=O)=O)nn2)cc1 0.36%
CCOC(=O)C1CCN(C(=O)C(C)(C)NC(=O)Nc2ccccc2Cl)CC1 1.47%
CCC(C)n1[nH]c(=O)c2c(C)cc(C)nc21 (configuration not stated) -4.79%
Cc1c(CN2CCC(C)CC2)c(=O)n(-c2ccccc2)n1C 2.32%
CCCC[C@H](C(=O)N(CC)c1ccccc1)[C@@H](O)c1ccc2ccccc2c1 -3.72%
CC1CCCN(CCOCCOc2ccccc2-c2ccccc2)C1 (configuration not stated) -4.99%
COCCN1CCN(C(=O)c2cc(COc3ccc(F)cc3Cl)on2)CC1 2.22%
Cc1cccc(N2CCN(Cc3c(C)n(C)n(-c4ccccc4)c3=O)CC2)c1C 1.05%
Cc1ccccc1C(=O)N[C@H](C(=O)N1CCC[C@H]1C(=O)NCc1ccccc1)C(C)C -4.41%
CC(=O)N1CCc2cc(S(=O)(=O)NCCC(=O)N3CCCC3)ccc21 0.46%
COc1ccnc(NC(=S)N2CCN(c3ncc(C(F)(F)F)cc3Cl)CC2)c1 6.09%
CCCC1CCC2(CCCN2CCOC(=O)NCc2ccccc2)CC1 (configuration not stated) 3.95%
CCSc1ccccc1C(=O)NCc1ccc(OC)cc1 -9.91%
CCc1noc(C)c1C(=O)N1CCN(S(=O)(=O)c2cccc(C(F)(F)F)c2)CC1 -5.25%
O=C1/C(=C\c2ccc([N+](=O)[O-])cc2)CS(=O)(=O)C/C1=C/c1ccc([N+](=O)[O-])cc1 -5.61%
Oc1ccc(/C=C/c2c(F)cccc2F)c2cccnc12 -0.79%
COC(=O)[C@]12C[C@H](CC(=O)NCc3ccc(OC)c(OC)c3)C(=O)N(Cc3ccccc3)C1=C[C@H](C(C)C)O[C@@H]2C1CC1 -2.93%
Cc1ccc(-c2noc(CCC(=O)Nc3ccccc3N3CCN(C)CC3)n2)cc1 -4.01%
CN[C@H]1C[C@H]2c3cc(N4CCOCC4)ccc3CCN2C[C@H]1[C@H](C)O -5.62%
COCCNC(=S)N(C)[C@H]1C[C@H]2c3[nH]c4ccccc4c3CCN2C[C@H]1[C@H](C)O -2.52%
Cc1cccc(S(=O)(=O)N(C)C[C@@H]2OCc3cnnn3CCCC(=O)N([C@H](C)CO)C[C@@H]2C)c1 3.06%
C=C(C)C#CC(Cc1ccccc1)NCC1CC1 (configuration not stated) -0.24%
CCOc1ncccc1C(=O)Nc1ccc(S(=O)(=O)Nc2nc(C)cc(C)n2)cc1 -2.5%
O=C(c1ccncc1)N1CC[C@H]2[C@H](CCCN2Cc2ccc(F)cc2)C1 -6.65%
O=C(C[C@H]1C(=O)N(c2ccc(F)c(F)c2)C[C@@H]1Cc1ccccc1)Nc1ccccc1 5.88%
Cc1cccc(CN2CCN(C3CN(Cc4cn(Cc5ccccc5F)nn4)S(=O)(=O)C3)CC2)c1 (configuration not stated) 5.03%
CN(CCc1ccccc1)C(=O)Cn1nc(-c2ccccc2)ccc1=O -0.03%
O=C1CCC2(CCC(c3ccc(Cl)cc3)CC2)N1CCO (configuration not stated) -0.8%

— PubChem BioAssay AID686964 (The Scripps Research Institute Molecular Screening Center, 2013)
